Compounds without any hit were thinned out: in the full panel of roughly 83,000, 20% have a hit.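 For each line, cells grew in 96-well plates with the test compound present at a single concentration for 48 hours.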 Active and inactive are the calls of the source. The calls were made as follows: active = growth percent below 10; inactive = the rest.
Columns and labels:
Test in all cases: NCI-60 one-dose screen, 48 h (100 = growth as untreated, 0 = no growth, -100 = all killed)
[1] = test system: SK-MEL-2 melanoma; settings: 10 µM unless noted
[2] = test system: EKVX NSCLC; settings: 10 µM unless noted
[3] = test system: SN12C renal; settings: 10 µM unless noted
[4] = test system: UO-31 renal; settings: 10 µM unless noted
[5] = test system: TK-10 renal; settings: 10 µM unless noted
[6] = test system: ACHN renal; settings: 10 µM unless noted
[7] = test system: CAKI-1 renal; settings: 10 µM unless noted
[8] = test system: A498 renal; settings: 10 µM
[9] = test system: HL-60(TB) leukemia; settings: 10 µM unless noted
[10] = test system: CCRF-CEM leukemia; settings: 10 µM unless noted
[11] = test system: MOLT-4 leukemia; settings: 10 µM unless noted
[12] = test system: SR leukemia; settings: 10 µM unless noted
[13] = test system: RPMI-8226 leukemia; settings: 10 µM unless noted
[14] = test system: OVCAR-8 ovarian; settings: 10 µM unless noted
[15] = test system: OVCAR-5 ovarian; settings: 10 µM unless noted
[16] = test system: OVCAR-4 ovarian; settings: 10 µM unless noted
[17] = test system: SK-OV-3 ovarian; settings: 10 µM unless noted
[18] = test system: IGROV1 ovarian; settings: 10 µM unless noted
[19] = test system: OVCAR-3 ovarian; settings: 10 µM unless noted
[20] = test system: HS 578T breast; settings: 10 µM unless noted

Measured: growth

C[C@]12CCc3sc(NCCc4ccccc4)nc3C1=CC[C@@H]1[C@@H]2CC[C@]2(C)C(=O)CC[C@@H]12
inactive: [1] 92.1% | [2] 92.4% | [3] 68.5% | [4] 50.4% | [5] 91.3% | [6] 73.8% | [7] 73.5% | [8] 86.9% | [14] 72.1% | [15] 100% | [16] 74.2% | [17] 112% | [18] 88% | [20] 75.5%
active: [9] 1.45% | [10] 8.44% | [11] 4.71% | [12] 0.916% | [13] -5.28% | [19] 6.41%

O=C1C2C(C(=O)[N]1[Hg][c]1cccs1)C1(Cl)C(Cl)=C(Cl)C2(Cl)C1(Cl)Cl (stereo not given)
inactive: [1] 54.6% | [2] 34.5% | [5] 49.9% | [8] 124% | [14] 11.9% | [15] 13.7% | [16] 37.3% | [17] 102% | [20] 42%
active: [3] -46.9% | [4] -29.8% | [6] -35.7% | [7] 1.56% | [9] -12.1% | [10] -14.1% | [11] 3.08% | [12] 1.72% | [13] -11.4% | [18] 0.499% | [19] -91.1%

COc1cccc(/C=C/[N+](=O)[O-])c1
active: [12] -21.6% | [13] -21.2%
inactive: [1] 97.4% | [2] 89.2% | [3] 99.5% | [4] 45.8% | [5] 90.9% | [6] 74.7% | [7] 96.8% | [8] 43.8% | [9] 17.4% | [10] 51.2% | [11] 50.4% | [14] 79.6% | [15] 92.8% | [16] 104% | [17] 94.4% | [18] 55.8% | [19] 75.2% | [20] 95%

Fc1c[c-]c(-c2ccccn2)c(F)c1.[CH3-].[Pt+2].c1ccc([PH+](c2ccccc2)c2ccccn2)cc1
active: [1] -34.1% | [2] 4.9% | [3] 3.34% | [4] -71.9% | [5] -1.18% | [6] -80.4% | [7] -56.2% | [8] -21% | [9] -6.41% | [10] 9.35% | [11] 8.87% | [12] -2.4% | [13] -8.21% | [15] -48.1% | [16] -2.32% | [17] 5.32% | [18] -12% | [19] -22.2% | [20] -1.24%
inactive: [14] 10.3%

C=CC[Se]C(=O)c1ccccc1OC(C)=O
inactive: [1] 37.2% | [5] 12.5% | [11] 14.7% | [18] 18.1%
active: [2] -30.8% | [3] -18.4% | [4] -53.5% | [6] -26.6% | [7] -9.51% | [8] -3.97% | [9] -45.7% | [10] 5.37% | [12] 6.08% | [13] -22.8% | [14] -12.8% | [15] -32.1% | [16] -36% | [17] -28.8% | [19] 2.36% | [20] -8.17%

C=C(C)[C@@]12OC3(/C=C/C=C/CCCCC)O[C@@H]1[C@@H]1[C@@H]4O[C@]4(CO)[C@@H](O)[C@]4(O)C(=O)C(C)=C[C@H]4[C@@]1(O3)[C@H](C)[C@H]2OC(=O)c1ccccc1
active: [8] -47.2% | [9] -7.45% | [20] 4%
inactive: [1] 80.4% | [2] 67.4% | [3] 16.5% | [4] 39.7% | [5] 47.1% | [6] 42.9% | [7] 69.8% | [10] 45.8% | [11] 31.2% | [12] 67.2% | [13] 66.4% | [14] 82.6% | [15] 107% | [16] 72.2% | [17] 102% | [18] 52.3% | [19] 61.6%

CC(CC1CCCCC1)NCc1ccccc1 (stereo not given)
inactive: [1] 102% | [2] 99.1% | [3] 94% | [4] 66.2% | [5] 94.2% | [6] 96.1% | [7] 99.9% | [8] 89.5% | [9] 111% | [10] 100% | [11] 100% | [12] 105% | [13] 106% | [14] 106% | [15] 91.1% | [16] 113% | [17] 111% | [18] 107% | [19] 105% | [20] 98.5%

O=C(Nc1ccncc1F)c1cn(CC2CC2)c2ccccc12
inactive: [1] 98.8% | [2] 89.2% | [3] 102% | [4] 93.9% | [5] 103% | [6] 108% | [7] 98.2% | [8] 91% | [9] 100% | [10] 102% | [11] 101% | [12] 116% | [13] 91.9% | [14] 101% | [15] 113% | [16] 97.7% | [17] 105% | [18] 109% | [19] 110% | [20] 98.7%

C[N+](C)(C)Cc1cc(Cl)ccc1O
active: [10] 8.41%
inactive: [1] 99.7% | [2] 115% | [3] 106% | [4] 90.8% | [5] 110% | [6] 95.9% | [7] 106% | [8] 90.1% | [9] 87.4% | [11] 96.9% | [12] 104% | [13] 76.3% | [14] 99.4% | [15] 101% | [16] 92.8% | [17] 110% | [18] 95.1% | [19] 109% | [20] 103%

CC12CC=CCC1CCC1C2CCC2(C)C(c3ccc(=O)oc3)CCC12O (stereo not given)
active: [1] -33.6% | [2] -85.1% | [3] -13.1% | [4] -91.4% | [5] -62.2% | [6] -90% | [7] -57% | [8] -22.7% | [9] -14% | [10] 1.08% | [11] -15.7% | [12] -3.66% | [13] -9.88% | [14] -41.8% | [15] -80.6% | [16] -48.1% | [17] -8.44% | [18] -12.3% | [19] -76.8% | [20] -18.5%

CC[C@H](C)[C@H](NC(=O)[C@H]1CCCCN1C)C(=O)N(C)[C@H](C[C@@H](OC(C)=O)c1nc(C(=O)NC23CC(C(=O)OC)(C2)C3)cs1)C(C)C
inactive: [1] 29.5% | [2] 34.3% | [3] 32.7% | [4] 33.1% | [5] 15.7% | [6] 11.6% | [7] 26.5% | [13] 25.6% | [14] 18.6% | [15] 53.7% | [16] 42.7% | [17] 24.4% | [18] 32% | [20] 27.5%
active: [8] -7.99% | [9] -37.2% | [10] 1.09% | [11] 6.06% | [12] 0.833% | [19] -18.6%

Fc1ccc(N2COOC3(OOC2)C2CC4CC(C2)CC3C4)cc1
inactive: [1] 88.8% | [2] 79.4% | [3] 101% | [5] 93% | [6] 59.7% | [7] 26% | [8] 90.1% | [9] 74% | [10] 94.2% | [11] 92.8% | [13] 95.4% | [14] 86.7% | [15] 98.6% | [16] 101% | [17] 105% | [18] 16.5% | [19] 97% | [20] 109%
active: [4] -74.9% | [12] -19.2%

CC(C)CCC(=O)O[C@H]1CC[C@H]2[C@@H]3CCC4=CC(=O)CC[C@]4(C)[C@H]3CC[C@]12C
inactive: [1] 115% | [2] 73.9% | [3] 107% | [4] 82.1% | [5] 100% | [6] 98.5% | [7] 88.5% | [8] 77.2% | [9] 108% | [10] 104% | [11] 96% | [12] 90.7% | [13] 98.6% | [14] 104% | [15] 93% | [16] 103% | [17] 128% | [18] 96.3% | [19] 97.9% | [20] 86.9%

COc1cc2c(cc1OCCCn1c(-c3ccccn3)nc3ccccc31)N=C[C@@H]1CCCN1C2=O
inactive: [2] 43.3% | [3] 26% | [14] 25.5% | [16] 15.6% | [17] 30.8%
active: [1] -71.1% | [4] -53.7% | [5] -20.8% | [6] -64.9% | [7] -6.53% | [8] -72.1% | [9] -21.7% | [10] 5.34% | [11] 8.22% | [12] 3.55% | [13] -37.5% | [15] 2.58% | [18] -62.3% | [19] 2.94% | [20] -2.53%

C/C(=C\c1ccn(-c2ccccc2N)n1)[C@@H]1C[C@@H]2O[C@]2(C)CCC[C@H](C)[C@H](O)[C@@H](C)C(=O)C(C)(C)[C@@H](O)CC(=O)O1
active: [9] 9.72% | [19] -2.9% | [20] 7.14%
inactive: [1] 33.2% | [2] 44.8% | [3] 38% | [4] 41.5% | [5] 51.6% | [6] 46.3% | [7] 40.4% | [8] 13% | [10] 19.6% | [11] 12.4% | [12] 17.4% | [13] 15.3% | [14] 26.2% | [15] 31.6% | [16] 51.2% | [17] 40.2% | [18] 41.5%

— PubChem BioAssay (NCI)
